Common to all, as to experiment: yeast three-hybrid, YBZ-1, SC-Leu-His + 0.5 mM 3-AT, 4 days
Common to all, as to conditions: tags: N-Gal4 AD-HA kept; label: inside an RPR1-promoter hybrid RNA with tandem MS2 sites; ssRNA

The target in one test is PUM1 PUF domain R5-QKA (Homo sapiens, UniProt Q14671 828-1176, C1007Q;R1008K;Q1011A). Put shortly: (§1)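 Repeat regions from input (SC-Leu) and selection (SC-Leu-His + 0.5 mM 3-AT) plates were PCR-amplified and Illumina-sequenced after four days of growth. The cells were strain YBZ-1 with a LexA–MS2 coat fusion and a HIS3 reporter, co-expressing Pumilio-1 PUF domain libraries and matching RNA elements from a centromeric plasmid. The interaction score is the log change in variant frequency from input to selection, taken in log2 with a pseudocount of 1 for absent variants.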

The target of the next test is PUM1 PUF domain R5-KRF (Homo sapiens, UniProt Q14671 828-1176, C1007K;Q1011F). Put shortly: as §1
A further test has as its target PUM1 PUF domain R5-RYG (Homo sapiens, UniProt Q14671 828-1176, C1007R;R1008Y;Q1011G). Put shortly:
as §1

The next test addresses PUM1 PUF domain R5-KGT (Homo sapiens, UniProt Q14671 828-1176, C1007K;R1008G;Q1011T). Put shortly:
as §1

The target in another test is PUM1 PUF domain R5-GYL (Homo sapiens, UniProt Q14671 828-1176, C1007G;R1008Y;Q1011L). In short, it runs like this: as §1
In the next test the target is PUM1 PUF domain R5-WHR (Homo sapiens, UniProt Q14671 828-1176, C1007W;R1008H;Q1011R). In short, it runs like this:
as §1

The target in the next test is PUM1 PUF domain R4-FGC (Homo sapiens, UniProt Q14671 828-1176, N971F;H972G;Q975C). Put shortly: as §1
The target of a further test is PUM1 PUF domain R3-FFL (Homo sapiens, UniProt Q14671 828-1176, C935F;R936F;Q939L). Put shortly: as §1
Another test concerns the target PUM1 PUF domain R3-RAC (Homo sapiens, UniProt Q14671 828-1176, C935R;R936A;Q939C). Put shortly:
as §1

In the next test the target is PUM1 PUF domain R3-RCR (Homo sapiens, UniProt Q14671 828-1176, C935R;R936C;Q939R). In short, it runs like this:
as §1

On to “GGCUAGAACUAGUGGAUCCCCCGGCGCCCGGCGGCUCGAGCCCGGGUAAGUGUCAAUAGUCUGCAUGCCGCCGGGCGCCAUGCCUGCAGGUCGACUCUAGAAAACAUG”, for which the binding signal is 2.79 log2 enrichment (interaction score) with PUM1 PUF domain R5-QKA; 2.59 log2 enrichment (interaction score) in the test with PUM1 PUF domain R5-KRF; 5.09 log2 enrichment (interaction score) with PUM1 PUF domain R5-RYG; 2.31 log2 enrichment (interaction score) with PUM1 PUF domain R5-KGT; 0.48 log2 enrichment (interaction score) with PUM1 PUF domain R5-GYL; 3.55 log2 enrichment (interaction score) in the test with PUM1 PUF domain R5-WHR.

Take “GGCUAGAACUAGUGGAUCCCCCGGCGCCCGGCGGCUCGAGCCCGGGUAAGUGUAUAUAGUCUGCAUGCCGCCGGGCGCCAUGCCUGCAGGUCGACUCUAGAAAACAUG”: in the test with PUM1 PUF domain R4-FGC, the binding signal was 3.05 log2 enrichment (interaction score).

Regarding “GGCUAGAACUAGUGGAUCCCCCGGCGCCCGGCGGCUCGAGCCCGGGUAAGUGUAAAUAGUCUGCAUGCCGCCGGGCGCCAUGCCUGCAGGUCGACUCUAGAAAACAUG”, the binding signal is 2.94 log2 enrichment (interaction score) with PUM1 PUF domain R5-RYG, 1 log2 enrichment (interaction score) with PUM1 PUF domain R4-FGC and 3.27 log2 enrichment (interaction score) in the test with PUM1 PUF domain R3-FFL.

“GGCUAGAACUAGUGGAUCCCCCGGCGCCCGGCGGCUCGAGCCCGGGUAAGUGUACAUAGUCUGCAUGCCGCCGGGCGCCAUGCCUGCAGGUCGACUCUAGAAAACAUG”: the binding signal with PUM1 PUF domain R4-FGC was 0.93 log2 enrichment (interaction score).

For “GGCUAGAACUAGUGGAUCCCCCGGCGCCCGGCGGCUCGAGCCCGGGUAAGUGUAAUUAGUCUGCAUGCCGCCGGGCGCCAUGCCUGCAGGUCGACUCUAGAAAACAUG”, the figures for the binding signal with PUM1 PUF domain R3-RAC and with PUM1 PUF domain R3-RCR were 4.24 log2 enrichment (interaction score) and 2.77 log2 enrichment (interaction score), respectively.

As for “GGCUAGAACUAGUGGAUCCCCCGGCGCCCGGCGGCUCGAGCCCGGGUAAGUGUUAAUAGUCUGCAUGCCGCCGGGCGCCAUGCCUGCAGGUCGACUCUAGAAAACAUG”, the binding signal in the test with PUM1 PUF domain R5-KGT was 2.93 log2 enrichment (interaction score); in the test with PUM1 PUF domain R5-GYL it was 7.41 log2 enrichment (interaction score); in the test with PUM1 PUF domain R5-WHR, 4.76 log2 enrichment (interaction score).

For the origin of these results see paper PMC8384837, “Expanding the binding specificity for RNA recognition by a PUF domain”.
